The record followed here is PubChem BioAssay AID588352 (The Scripps Research Institute Molecular Screening Center, 2011).

Among all 360,000 compounds or so, about 620 (0.17%) were called active. What follows is part of a selection rich in actives, with near analogues and random picks from the rest. Unmarked numbers belong to inactive results.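 How the source made its calls: active means inhibition above a per-campaign cutoff, the mean of all compounds plus 3 SD (cut at about 60% in these data); inactive means the rest.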

Chain of Nuclear receptor coactivator 3 (Homo sapiens) (Q9Y6Q9 whole entry, looked up, the tested form may be a part): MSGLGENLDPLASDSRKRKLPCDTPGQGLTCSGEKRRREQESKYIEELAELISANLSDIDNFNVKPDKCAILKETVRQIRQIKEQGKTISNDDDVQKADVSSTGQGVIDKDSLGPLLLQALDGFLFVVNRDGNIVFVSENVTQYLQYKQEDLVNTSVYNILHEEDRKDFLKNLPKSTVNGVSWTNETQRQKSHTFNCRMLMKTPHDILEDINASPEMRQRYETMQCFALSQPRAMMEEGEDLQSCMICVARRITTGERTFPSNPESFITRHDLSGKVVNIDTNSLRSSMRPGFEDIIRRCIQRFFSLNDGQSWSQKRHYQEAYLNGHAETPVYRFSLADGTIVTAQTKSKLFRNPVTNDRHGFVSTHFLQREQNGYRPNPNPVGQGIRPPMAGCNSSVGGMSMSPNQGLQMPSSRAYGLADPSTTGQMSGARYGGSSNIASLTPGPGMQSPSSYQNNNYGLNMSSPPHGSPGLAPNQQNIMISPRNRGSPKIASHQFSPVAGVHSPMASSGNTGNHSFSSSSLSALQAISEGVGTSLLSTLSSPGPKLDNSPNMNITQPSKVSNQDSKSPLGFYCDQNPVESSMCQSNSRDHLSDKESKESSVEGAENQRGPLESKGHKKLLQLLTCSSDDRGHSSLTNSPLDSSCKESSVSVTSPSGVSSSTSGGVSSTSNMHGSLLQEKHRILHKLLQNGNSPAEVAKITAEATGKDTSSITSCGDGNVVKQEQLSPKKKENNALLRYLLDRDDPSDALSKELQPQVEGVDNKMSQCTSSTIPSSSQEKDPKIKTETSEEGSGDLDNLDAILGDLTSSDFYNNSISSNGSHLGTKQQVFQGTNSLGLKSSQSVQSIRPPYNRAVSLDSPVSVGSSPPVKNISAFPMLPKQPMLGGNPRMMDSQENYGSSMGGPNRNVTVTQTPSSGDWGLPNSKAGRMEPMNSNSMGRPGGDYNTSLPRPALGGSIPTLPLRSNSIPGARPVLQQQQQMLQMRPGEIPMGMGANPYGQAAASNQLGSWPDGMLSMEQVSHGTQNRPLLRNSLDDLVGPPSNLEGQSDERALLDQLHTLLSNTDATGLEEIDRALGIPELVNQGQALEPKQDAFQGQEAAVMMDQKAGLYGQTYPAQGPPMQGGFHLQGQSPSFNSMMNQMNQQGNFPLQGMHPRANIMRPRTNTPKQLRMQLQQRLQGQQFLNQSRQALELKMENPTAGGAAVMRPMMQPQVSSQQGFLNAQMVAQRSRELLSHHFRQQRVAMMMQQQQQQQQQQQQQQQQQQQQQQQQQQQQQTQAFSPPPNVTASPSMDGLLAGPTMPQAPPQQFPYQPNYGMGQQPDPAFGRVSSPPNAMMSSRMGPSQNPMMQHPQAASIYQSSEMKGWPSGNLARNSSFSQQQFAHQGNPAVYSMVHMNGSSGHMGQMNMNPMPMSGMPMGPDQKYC

The experiment concerns the target Nuclear receptor coactivator 3 (Homo sapiens) (UniProt Q9Y6Q9). Kind of experiment: SRC3 coactivator transcriptional activity inhibitors, primary screen, cell-based, luminescence (AID 588352).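 Further: 0% = DMSO-treated cells and 100% = gossypol-treated cells at 36 µM; higher means less SRC3-driven luciferase light from the GAL4 reporter.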 Conditions: HEK293 GAL4-SRC3 luciferase reporter, at 3.6 µM, hits give high values.
On to `Cc1ccc(Cn2c(C)c3cnn(CC(=O)NCCN4CCOCC4)c(=O)c3c2C)cc1`, for which the inhibition (usually the relative decrease from the control value, in per cent) was -3.71%. On to `CCc1nc2c(OCCOc3ccccc3)cccn2c1N(C)C(=O)c1cccs1`, for which the inhibition was -22.5%. In the case of `CCc1nnc(NC(=O)CCN(c2ccc(C)cc2)S(=O)(=O)c2ccccc2)s1`, the inhibition is 3.02%. As for `O=C(NCC1(N2CCCCC2)CCCCC1)c1ccc(NS(=O)(=O)c2ccc(F)cc2)cc1`, the figure is -2.32%.

In the case of `CC1CCCCC1NC(=O)c1cc(=O)[nH]c2ccccc12` (stereo not given), the inhibition is 9.65%. For `COc1cc(NC(=S)NNC(=O)CC(C)C)c(OC)cc1Cl`, the inhibition is 17.8%.

Take `Cc1c(C(=O)c2cccc([N+](=O)[O-])c2)c2ccccn2c1CCC#N`: the inhibition was 26.8%. Regarding `CCOC1=C2[C@@H](CN(S(=O)(=O)c3ccc(C)cc3)[C@H]2c2ccccc2F)[C@H]2C(=O)N(Cc3ccccc3)C(=O)[C@H]2C1`, the inhibition was 2.22%. For `COc1ccc(S(=O)(=O)NCC(=O)NC2CC2)cc1OC` the value was -59%; for `CCn1c(NC(=O)c2nn(C)cc2Br)nc2ccccc21`, 9.26%; for `Cc1nc2nc(COc3ccccc3)[nH]n2c(=O)c1Cc1ccccc1`, -32.6%. As for `O=C(O)C1CCN(C(=O)OCc2ccccc2)CC1`, the figure is -70.7%; as for `COC(=O)c1ccc(NC(=O)CSc2nc(N)c(NC(=O)c3ccc(Br)o3)c(=O)[nH]2)cc1`, 11.5%; as for `Cc1cccc(N2C(=O)SC(SC(=Nc3ccccc3)Nc3ccccc3)C2=O)c1` (stereo not given), -7.91%. For the compound `CCN1/C(=C\c2ccc3ccccc3[n+]2CC)Sc2cc(C)ccc21`, the inhibition is 64.7% (active). Take `CC(C)CC(CO)N1CCN(C(=O)c2ccc(Cl)cc2Cl)CCC1=O` (stereo not given): the inhibition was 5.22%. Regarding `O=C(Cn1nc([N+](=O)[O-])nc1Br)NC1CCCCC1`, the inhibition is 5.25%. For `C/C(=C\c1ccccc1)C1NC(=O)c2c(sc3c2CCCC3)N1` (stereo not given), the inhibition was 21.8%.

On to `CC(C)c1cc(C(N)=O)c(NC(=O)c2cccc(COc3ccc(Br)cc3)c2)s1`, for which the inhibition is -149%. For `CC1(C(=O)O)CCCN(C(=O)/C=C/c2ccccc2)C1` (stereo not given), the inhibition is -1.88%. On to `O=C1NC(=Nc2ccc(Cl)cc2)SC1Cc1cccc(Cl)c1Cl` (stereo not given), for which the inhibition was 11.5%. As to `COc1ccc(NC2CCCN(C(=O)c3ccccc3-c3ncc[nH]3)C2)cc1` (stereo not given), the inhibition was -11.7%. Regarding `COc1cc(NC(=S)N2CCCC(C)C2)cc(OC)c1OC` (stereo not given), the inhibition was 8.3%. For `O=C(CSc1nnc(-c2ccc([N+](=O)[O-])cc2)o1)Nc1ccccn1` the value was -82%. For `COc1ccc(CNC(=O)COC(=O)C2=Cc3ccccc3OC2)cc1` the value was -19.6%.

Consider `Cc1ccc(NC(=O)NC(=O)CSc2nnc(-c3ccc(OC(F)F)cc3)n2N)c(C)c1`, for which the inhibition was -17.3%. As to `CN(c1ccc2nc3ccccc3c(=O)n2n1)C1CCCCC1`, the inhibition was 73.1% (active). As to `CC(C)CC[n+]1ccn(C2=C([O-])c3ccccc3C(=O)/C2=N\S(=O)(=O)c2ccccc2)c1`, the inhibition was -4.74%.

On to `CCCCNC(=O)C1CCCNC1=O` (stereo not given), for which the inhibition is 12.3%.

With `Cc1c(CN2CCC(CO)(CCOc3ccccc3)CC2)[nH]c2ccc(Cl)cc12`, the inhibition is -36.5%. Consider `COCCn1cnc2c1c(=O)n(CC(=O)NN)c(=O)n2Cc1ccccc1`, for which the inhibition is 1.62%.

For the compound `COc1cccc(OCc2cc(/C=N/NC(=O)c3nc(Cl)c(Cl)c(N)c3Cl)ccc2OC)c1`, the inhibition is -12.8%. `CC(OC(=O)c1ccc(NS(=O)(=O)c2ccc3[nH]c(=O)[nH]c3c2)cc1)C(=O)Nc1cccc(Cl)c1Cl` (stereo not given): the inhibition was 4.52%. Consider `O=C(CCNS(=O)(=O)c1ccccc1)NCCSc1ccc(Br)cc1`, for which the inhibition was -5.67%.

Consider `Cc1ccc(/C=N/NC(=O)C2=NNC(c3ccccc3)(c3ccccc3)C2)c(O)c1`, for which the inhibition was 65% (active).

As for `CCN(CC(=O)Nc1c(F)cccc1F)C(=O)CN1c2cccc3cccc(c23)S1(=O)=O`, the inhibition was -23.2%. As for `CC[C@H]1CN2CCc3cc(OC)c(OC)cc3[C@@H]2C[C@@H]1C[C@H]1NCCc2cc(OC)c(OC)cc21`, the figure is 94.6% (active); as for `Cc1ccc(OC(=O)c2ccccc2C(=O)OCC(F)(F)C(F)F)cc1`, 12%; as for `CCc1c(O)nc(SCC(=O)Nc2ccccc2)n(C(C)CC)c1=O` (stereo not given), -6.38%. Take `CCCCCN(C(=O)NC(=O)Nc1cccc(C)c1C)S(C)(=O)=O`: the inhibition is -2.15%. Consider `CC(=O)c1c(C)c[nH]c1C`, for which the inhibition is 11%. As to `Cn1cnc(C(F)(F)F)c1-c1ccc([N+](=O)[O-])cc1`, the inhibition is 9.14%. Take `COc1ccc(C(=O)N2CCCCC2C(=O)Nc2ccc(-n3nc(C)cc3C)cc2)o1` (stereo not given): the inhibition is -17.3%.

As to `COc1ccc(C(CNC(=O)c2cccc(S(=O)(=O)Nc3ccc(Br)cc3)c2)N(C)C)cc1` (stereo not given), the inhibition is 1.78%. Take `O=C(Nc1cc(-c2ccccc2)nn1-c1ccccc1F)c1ccc([N+](=O)[O-])cc1`: the inhibition was -5.69%. As to `Cn1c(CC(=O)Nc2ccc(F)cc2)nnc1SCC(=O)NC1CCCCC1`, the inhibition was -3.83%.

As to `CC(CO)N1CCS(=O)(=O)CC1` (stereo not given), the inhibition was 19.6%.

As for `O=C(N/N=C/c1ccccc1O)/C(=C/c1ccccc1)CCO`, the inhibition was 43.6%. Turning to `O=S1(=O)CCC(NC(=S)SCc2ccccc2Br)C1` (stereo not given), the inhibition was 8%. `O=C(CN1C(=O)c2ccccc2S1(=O)=O)N1CCc2ccccc21`: the inhibition was 78.1% (active). Consider `Cc1nn(CC(=O)NC2CCCCC2)c(=O)c2cccn12`, for which the inhibition is -10.9%. As for `Brc1c(CSc2nncc3ccccc23)nc2ccccn12`, the inhibition is -11.5%. `O=S(=O)(NCCc1ccc(Cl)cc1)c1cccs1`: the inhibition was 14%.

In the case of `COc1ccccc1Cn1c(C)nnc1-c1cnn(C)c1N`, the inhibition was 19.6%. For `CCC(NC(=O)C1CCCC1)c1ccc(C)cc1` (stereo not given) the value was -5.79%; for `CCCCCCCCn1c2c(c(=N)c3c1CCC3)CCCC2`, 80% (active). Regarding `CN(C)c1ccc(NC(=O)c2ccncc2)c2ccccc12`, the inhibition is 1.55%. In the case of `CCCN(CCC)S(=O)(=O)c1ccc(C(=O)N2CC3CCC(CC3)C2)cc1`, the inhibition is 21.3%. Consider `CC1CCCC(C)N1C(=O)COC(=O)COc1ccccc1C#N` (stereo not given), for which the inhibition is 13.1%.

Turning to `O=C(Nc1ccon1)c1nc[nH]c1C(=O)NCc1ccccc1`, the inhibition is 63% (active). Consider `CC(C)OC(=O)c1ccc(NCc2cc(O)ccc2O)cc1Cl`, for which the inhibition was -31.6%. For `COC(=O)/C=C(\Oc1ccccc1)C1(O)CCCCC1` the value was 9.01%. For `CC(C)(C)OC(=O)NCCCCCNC(=O)c1nc[nH]c1C(=O)NCc1ccccc1` the value was -1.92%; for `CC(=O)Nc1ccc(-c2ccnc3c2CC(C(=O)NC(C)C)O3)cc1` (stereo not given), 10.3%.

Regarding `COc1ccc(C(=O)N/N=C2\CCS(=O)(=O)c3ccc(F)cc32)cc1OC`, the inhibition was 5.88%. Consider `O=C(NC(Nc1nc2ccc([N+](=O)[O-])cc2s1)(C(F)(F)F)C(F)(F)F)c1ccccc1`, for which the inhibition is 76.7% (active). Regarding `Cc1cc(=O)oc2cc(OCC3CC(c4ccccc4Cl)=NO3)ccc12` (stereo not given), the inhibition is -29.1%. As for `COc1ccc(-c2nc(N)ncc2-c2ccc(Cl)cc2)c(O)c1`, the figure is 1.54%; as for `CCn1c(/C=N/NC(=O)c2ccc(OC)cc2)nc2ccccc21`, 15.7%; as for `Cc1cccc(-n2c(Cc3cc(=O)[nH]c(=O)[nH]3)nnc2SC(C)C)c1`, 1.68%.

Consider `Cc1ccc(CC(=O)Nc2ccc(OC(F)F)c(Cl)c2)cc1C`, for which the inhibition is 1.82%. As for `Cc1nc2c(ncn2-c2ccccc2)c(=O)n1NC(=O)CN1CCCC1`, the inhibition was 6.67%. Take `CCNC(=O)C1(C)CCCN1C(=O)c1ccc(N(C)C)cc1` (stereo not given): the inhibition was -7.5%.

With `Cn1sc(=O)c2cc(S(=O)(=O)NC3CC3)ccc21`, the inhibition is 3.57%. As for `CCN(Cc1ccccc1)C(=O)CN1C(=S)NC(C)(C)CC1C` (stereo not given), the inhibition was -5.54%. `Clc1ccc(-c2nnc(-c3ccccc3)nc2N2CCSCC2)cc1`: the inhibition is 5.59%. As for `COc1ccc(C(=O)Nc2ccccc2C(=O)N/N=C/c2ccc(O)c(OC)c2)cc1`, the figure is 69.8% (active); as for `O=C1c2ccncc2C(=O)N1C1CCCCC1`, -19.6%; as for `COc1ccc(N(C(=O)c2snc(C(N)=O)c2N)C(C(=O)NC2CCCC2)c2ccco2)cc1OC` (stereo not given), -3.31%. In the case of `CCc1nc2ccc(C(=O)NC3CCN(Cc4ccccc4)CC3)cn2c1N(C)CCN1CCOCC1`, the inhibition is 14.3%. As for `Cc1ccc(/C=N/NC(=O)C(NC(=O)c2ccccc2)c2n[nH]c(=O)c3ccccc23)cc1` (stereo not given), the figure is -30.1%; as for `Brc1ccc2nc(-c3ccccc3)c(Cc3ccccc3)n2c1`, -38.3%; as for `Cc1nc(CNS(=O)(=O)c2ccc(Oc3ccccc3)cc2)cs1`, 13.4%. Turning to `COCc1ccc(C(=O)NC2CC(C)(C)Cc3c2cnn3-c2ccc(C)cc2)o1` (stereo not given), the inhibition was 16.3%. As for `CC(=O)NN=C(C)c1ccc(NC(=O)C2CC2)cc1`, the figure is 0.05%.
